Reference: the emibetuzumab library of Makowski et al. (2022)
Some of the results follow. No count for the full screen is at hand.

B1: VH:VL chains; a variant is named by its letters at X, in order (parent)
chain 1: QVQLVQSGAEVKKPGASVKVSCKASGYTFTDYXMHWVRQAPGQGLEWMGXVNPNXXXTTYNQKFEGRVTMTTDTSTSTAYMELRSLRSDDTAVYYCARXNXLDXWGQGTTVTVSS
chain 2: DIQMTQSPSSLSASVGDRVTITCSVSSSVSSIYLHWYQQKPGKAPKLLIYSTSNLASGVPSRFSGSGSGTDFTLTISSLQPEDFATYYCQVYSGYPLTFGGGTKVEIK

Variants of: B1
Assay: yeast display scFab, FACS + sequencing
Details: with MET
How it was run: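 Antigen binding was called positive for sequences present in both antigen-positive samples and negative for those present only in the input. These calls came from deep sequencing, in two replicates, of round-3 sorted and input populations from a heavy-chain CDR mutant scFab yeast surface library. The library was first enriched twice magnetically on HGFR-Fc-coated Protein A beads and then by FACS, gating the top 50% antigen-positive cells after 3 h labelling at room temperature with 1 nM HGFR-Fc plus anti-Myc in PBSB with 1% milk.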

Variant	antigen binding call
VTEENDGY	no binding
FAEGDDVY	no binding
ATTKSDVA	no binding
YARETDGA	no binding
DAGAADGA	no binding
YRRRGASS	binds
YRRRGSGS	binds
DAEATDVA	no binding
YREKGAGD	binds
YRAKGAGD	binds
YRAGTSGD	binds
YKEKGAVD	no binding
YRAKGSGD	binds
VAEKGAGD	no binding
DGGEGVVY	no binding
AKRGAFAD	no binding
VGGKNSVD	no binding
VKGRADAD	no binding
YRRKGAGD	binds
YAAGASVD	no binding
YRAGASGD	binds
YRAGSSGD	binds

Variant	antigen binding call
VKEADDVA	no binding
YREGGSLD	binds
DAEGGSLD	no binding
VTEGGSVD	no binding
YRGRTSLD	binds
YREGGSVD	binds
YRERSSLD	binds
VTTKSDVF	no binding
AETKGDVY	no binding
SAGEGDGV	no binding
FAKRGAWS	no binding
FKKRGAWS	binds
VKEKGAWV	no binding
AAKRGSWV	no binding
YKTRSAWS chain 1 M48I	no binding
VKEKGAWS	no binding
AKKRGAWS	binds
YARGADGS	no binding
AERRGSWS	no binding
VKKRGAWS	binds
FKTEGFVS	no binding
YKRGAAWS	binds

Variant	antigen binding call
DATGGDVF	no binding
YERTTDLS	no binding
VGGTSDGD	no binding
VTEEGDWV	no binding
ATKGAAVA	no binding
YEKGGAWS	no binding
YKKRGAWS	binds
VTTKSAGV	no binding
DAEATSLV	no binding
YRRGGSAA	binds
YRRGSSAA	binds
VTGEDDVD	no binding
VAARGDAA	no binding
VKARGSAF	binds
VAARGAAV	no binding
VKARGSAV	binds
VKARGAAV	binds
VKGRASAF	no binding
VEEEGSAV	no binding
VKAGDAAV	no binding
VKAGGDAV	no binding
